Measured values taken from PubChem BioAssay (EPA / NIEHS).
Inconclusive results are not listed. Calls of active or inactive are those of the source. The calls were made as follows, unless noted: active = hit-call score of the fitted dose curve at least 0.9, where 1 is the maximum; inactive = score below 0.9.

Assays:
[1] = read-out: succinate dehydrogenase complex iron sulfur subunit B (SDHB), SDHB (gene 6390); assay: LTEA_HepaRG_SDHB: Life Technologies and Expression Analysis (LTEA) Assay for succinate dehydrogenase complex iron sulfur subunit B (SDHB) using HepaRG (AID 2283528); details: mRNA level, 48 h; actives raise or lower the signal
Summary of the method: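 HepaRG, 48 h exposure, 8-pt half-log series from 100 uM in 0.5% DMSO, duplicates. Readout: SDHB mRNA by Fluidigm qRT-PCR vs housekeeping genes; bidirectional fit relative to DMSO.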

[2] = read-out: Signal transducer and activator of transcription 3 (Homo sapiens) (UniProt P40763); assay: LTEA_HepaRG_STAT3: Life Technologies and Expression Analysis (LTEA) Assay for Signal transducer and activator of transcription (STAT3) using HepaRG (AID 2283529); details: mRNA level, 48 h; actives raise or lower the signal
Summary of the method: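 HepaRG, 48 h exposure, 8-pt half-log series (top 100 uM), 0.5% DMSO vehicle, duplicates. Readout: STAT3 transcript by Fluidigm qRT-PCR, housekeeping-normalized; bidirectional fit vs DMSO baseline.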

[3] = read-out: solute carrier (SLCO1B1), SLCO1B1 (gene 10599); assay: LTEA_HepaRG_SLCO1B1: Life Technologies and Expression Analysis (LTEA) Assay for solute carrier (SLCO1B1) using HepaRG (AID 2283530); details: mRNA level, 48 h; actives raise or lower the signal
Summary of the method: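 Gain or loss of SLCO1B1 mRNA is fitted against the 0.5% DMSO vehicle in human HepaRG liver cells treated 48 h at up to 100 uM in half-log steps. Expression comes from qRT-PCR normalized to endogenous controls.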

[4] = read-out: sulfotransferase 2A1 (SULT2A1), SULT2A1 (gene 6822); assay: LTEA_HepaRG_SULT2A1: Life Technologies and Expression Analysis (LTEA) Assay for sulfotransferase 2A1 (SULT2A1) using HepaRG (AID 2283531); details: mRNA level, 48 h; actives raise or lower the signal
Summary of the method: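 Cells were plated and cultured 48 h, switched to serum-free induction medium, then dosed in duplicate for 48 h (8 concentrations, max 100 uM). RNA was isolated and SULT2A1 expression measured by qRT-PCR; gain or loss of signal fitted relative to DMSO.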

[5] = read-out: Transforming Growth Factor (TGFA), TGFA (gene 7039); assay: LTEA_HepaRG_TGFA: Life Technologies and Expression Analysis (LTEA) Assay for Transforming Growth Factor (TGFA) using HepaRG (AID 2283532); details: mRNA level, 48 h; actives raise or lower the signal
Summary of the method: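 qRT-PCR read-out of TGFA transcript, normalized to three housekeeping genes, fitted bidirectionally against 0.5% DMSO baseline. Human HepaRG cultures received chemicals for 48 h at eight half-log concentrations, top 100 uM.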

[6] = read-out: Transforming Growth Factor (TGFB1), TGFB1 (gene 7040); assay: LTEA_HepaRG_TGFB1: Life Technologies and Expression Analysis (LTEA) Assay for Transforming Growth Factor (TGFB1) Transporter using HepaRG (AID 2283533); details: mRNA level, 48 h; actives raise or lower the signal
Summary of the method: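 Expression change of TGFB1 in human HepaRG cells is measured after a 48 h chemical exposure, up to 100 uM in 0.5% DMSO vehicle. Curves are fitted in both directions relative to the DMSO baseline.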

[7] = read-out: TIMP1, TIMP1 (gene 7076); assay: LTEA_HepaRG_TIMP1: Life Technologies and Expression Analysis (LTEA) Assay for TIMP1 using HepaRG (AID 2283534); details: mRNA level, 48 h; actives raise or lower the signal
Summary of the method: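 We dosed human liver HepaRG cultures for 48 hours with up to 100 uM test chemical and measured TIMP1 expression by qRT-PCR. Activity in either direction is fitted relative to the 0.5% DMSO vehicle.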

[8] = read-out: Tumor necrosis factor receptor 1 (TNFRSF1A), TNFRSF1A (gene 7132); assay: LTEA_HepaRG_TNFRSF1A: Life Technologies and Expression Analysis (LTEA) Assay for Tumor necrosis factor receptor 1 (TNFRSF1A) using HepaRG (AID 2283535); details: mRNA level, 48 h; actives raise or lower the signal
Summary of the method: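 Expression of TNFRSF1A in human HepaRG liver cells was measured by qRT-PCR 48 h after chemical dosing (maximum 100 uM). Bidirectional curve fitting used 0.5% DMSO as baseline.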

[9] = read-out: Thyroid Hormone Responsive (THRSP), THRSP (gene 7069); assay: LTEA_HepaRG_THRSP: Life Technologies and Expression Analysis (LTEA) Assay for Thyroid Hormone Responsive (THRSP) using HepaRG (AID 2283536); details: mRNA level, 48 h; actives raise or lower the signal
Summary of the method: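 qRT-PCR read-out (Fluidigm TaqMan), housekeeping-normalized (ACTB/GAPDH/POLR2A). HepaRG, 48 h chemical exposure, 8-pt half-log series from 100 uM in 0.5% DMSO, duplicates. Bidirectional curve fit vs 0.5% DMSO baseline.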

[10] = read-out: Cellular tumor antigen p53 (Homo sapiens) (UniProt P04637); assay: LTEA_HepaRG_TP53: Life Technologies and Expression Analysis (LTEA) Assay for Tumor Protein P53 (TP53) using HepaRG (AID 2283537); details: mRNA level, 48 h; actives raise or lower the signal
Summary of the method: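 HepaRG, 48 h exposure, top 100 uM, half-log 8-point, 0.5% DMSO vehicle, duplicates. Read: TP53 mRNA by TaqMan qRT-PCR, normalised to ACTB/GAPDH/POLR2A; bidirectional fit vs DMSO.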

[11] = read-out: UDP glucuronosyltransferase (UGT1A1), UGT1A1 (gene 54658); assay: LTEA_HepaRG_UGT1A1: Life Technologies and Expression Analysis (LTEA) Assay for UDP glucuronosyltransferase (UGT1A1) using HepaRG (AID 2283538); details: mRNA level, 48 h; actives raise or lower the signal
Summary of the method: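 mRNA induction or loss of UGT1A1, by TaqMan qRT-PCR, in duplicate HepaRG wells after 48 h exposure to half-log dilutions topping at 100 uM; DMSO (0.5%) served as baseline.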

[12] = LTEA_HepaRG_LDH_cytotoxicity: Cytotoxicity Assessment in the Life Technologies and Expression Analysis (LTEA) Assay (AID 2283563; active = hit-call score of the fitted dose curve at least 0.9, where 1 is the maximum;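 as to AC50: LDH activity released into spent culture medium as a marker of cell death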)
Summary of the method: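 Human HepaRG hepatic cells are treated with test chemicals for 48 h at up to 100 uM in 0.5% DMSO. Cytotoxicity is scored from medium LDH against the vehicle control.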

[13] = TOX21_p53_BLA_p2_viability: Viability Assessment in the Tox21 HCT-116 p53 Agonism Beta-lactamase Assay, Phase 2 (AID 2283591; active = hit-call score of the fitted dose curve at least 0.9, where 1 is the maximum;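 also: compound exposure lasted 16 h at 37 °C; actives lower the ATP signal meaning cytotoxicity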)
Summary of the method: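 HCT116 p53-bla cells, 4000/well, dosed after 5 h plating (217-fold dilution of DMSO stocks) and incubated 16 h at 37C. Viability taken as cellular ATP by CellTiter-Glo luminescence after 30 min RT; signal loss marks cytotoxicity.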

[14] = target: Cellular tumor antigen p53 (Homo sapiens) (UniProt P04637); assay: TOX21_p53_BLA_p2_ratio: Tox21 HCT-116 p53 Agonism Beta-lactamase Assay, Ratio, Phase 2 (AID 2283592; active = hit-call score of the fitted dose curve at least 0.9, where 1 is the maximum)
Cellular tumor antigen p53 (Homo sapiens), sequence (P04637 whole entry, looked up): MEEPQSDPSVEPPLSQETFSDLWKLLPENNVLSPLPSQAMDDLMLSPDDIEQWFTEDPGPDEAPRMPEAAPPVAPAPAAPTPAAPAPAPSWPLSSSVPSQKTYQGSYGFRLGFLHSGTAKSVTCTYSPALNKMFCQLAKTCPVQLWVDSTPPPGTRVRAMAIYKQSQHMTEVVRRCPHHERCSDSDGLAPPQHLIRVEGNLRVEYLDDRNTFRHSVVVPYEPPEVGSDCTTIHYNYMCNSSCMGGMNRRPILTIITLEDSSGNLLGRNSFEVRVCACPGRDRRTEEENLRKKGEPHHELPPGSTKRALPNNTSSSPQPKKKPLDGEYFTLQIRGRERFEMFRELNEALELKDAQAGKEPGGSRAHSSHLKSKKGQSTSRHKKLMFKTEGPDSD
Summary of the method: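 Cleaved-to-uncleaved substrate ratio (460 vs 530 nm) measured in HCT116 cells with an inducible beta-lactamase reporter linked to p53 activity. Compounds incubated 16 h at 37C before 2 h room-temperature CCF4-AM loading.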

[15] = TOX21_p53_BLA_p3_viability: Viability Assessment in the Tox21 HCT-116 p53 Agonism Beta-lactamase Assay, Phase 3 (AID 2283593; active = hit-call score of the fitted dose curve at least 0.9, where 1 is the maximum;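 also: cells exposed to compound for 16 h before reading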)
Summary of the method: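 HCT116 cells, 4000/well, dosed 5 h after plating by pin transfer (217-fold dilution from DMSO stock) and incubated 16 h at 37C, 5% CO2. Viability read as ATP luminescence with CellTiter-Glo after 30 min at room temperature.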

[16] = target: Cellular tumor antigen p53 (Homo sapiens) (UniProt P04637); assay: TOX21_p53_BLA_p3_ratio: Tox21 HCT-116 p53 Agonism Beta-lactamase Assay, Ratio, Phase 3 (AID 2283596; active = hit-call score of the fitted dose curve at least 0.9, where 1 is the maximum)
Summary of the method: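 Cells were seeded at 4000/well, rested 5 h at 37C, then dosed with DMSO compound solutions (217-fold dilution) for 16 h. CCF4-AM substrate was loaded for 2 h at room temperature, and the 460/530 nm emission ratio was fitted for gain of signal versus DMSO.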

[17] = TOX21_p53_BLA_p4_viability: Viability Assessment in the Tox21 HCT-116 p53 Agonism Beta-lactamase Assay, Phase 4 (AID 2283597; active = hit-call score of the fitted dose curve at least 0.9, where 1 is the maximum;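 also: hits lower the luminescence signal meaning cytotoxicity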)
Summary of the method: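 Viability is taken as cellular ATP: after 16 h compound exposure of HCT116 cells and a 2 h room-temperature CCF4-AM substrate step, CellTiter-Glo reagent is added and luminescence is measured 30 min later.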

[18] = read-out: UDP glucuronosyltransferase (UGT1A6), UGT1A6 (gene 54578); assay: LTEA_HepaRG_UGT1A6: Life Technologies and Expression Analysis (LTEA) Assay for UDP glucuronosyltransferase (UGT1A6) using HepaRG (AID 2283539); details: mRNA level, 48 h; actives raise or lower the signal
Summary of the method: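 Endpoint is UGT1A6 transcript induction or loss in a human liver cell line, quantified by TaqMan qRT-PCR 48 h after dosing. Concentrations ran from 100 uM downward in half-log steps in 0.5% DMSO; activity was fitted in both directions versus vehicle.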

[19] = ATG_XTT_Cytotoxicity: Cytotoxicity Assessment in the Attagene TRANS-FACTORIAL HepG2 Assay (AID 2283584; active = hit-call score of the fitted dose curve at least 0.9, where 1 is the maximum)
Summary of the method: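 Transfect HepG2 with GAL4-UAS reporter units, dose compound, incubate 24 h, then measure viable cell number by XTT. Fit concentration response against DMSO baseline.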

[20] = read-out: X-box binding protein 1 (XBP1), XBP1 (gene 7494); assay: LTEA_HepaRG_XBP1: Life Technologies and Expression Analysis (LTEA) Assay for X-box binding protein 1 (XBP1) using HepaRG (AID 2283540); details: mRNA level, 48 h; actives raise or lower the signal
Summary of the method: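 Human HepaRG monolayers receive test chemical for 48 h across an eight-point half-log series starting at 100 uM. XBP1 mRNA gain or loss is scored against DMSO by qRT-PCR.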

Measured: AC50

Signal transducer and activator of transcription 3 (Homo sapiens), sequence (P40763 whole entry, looked up): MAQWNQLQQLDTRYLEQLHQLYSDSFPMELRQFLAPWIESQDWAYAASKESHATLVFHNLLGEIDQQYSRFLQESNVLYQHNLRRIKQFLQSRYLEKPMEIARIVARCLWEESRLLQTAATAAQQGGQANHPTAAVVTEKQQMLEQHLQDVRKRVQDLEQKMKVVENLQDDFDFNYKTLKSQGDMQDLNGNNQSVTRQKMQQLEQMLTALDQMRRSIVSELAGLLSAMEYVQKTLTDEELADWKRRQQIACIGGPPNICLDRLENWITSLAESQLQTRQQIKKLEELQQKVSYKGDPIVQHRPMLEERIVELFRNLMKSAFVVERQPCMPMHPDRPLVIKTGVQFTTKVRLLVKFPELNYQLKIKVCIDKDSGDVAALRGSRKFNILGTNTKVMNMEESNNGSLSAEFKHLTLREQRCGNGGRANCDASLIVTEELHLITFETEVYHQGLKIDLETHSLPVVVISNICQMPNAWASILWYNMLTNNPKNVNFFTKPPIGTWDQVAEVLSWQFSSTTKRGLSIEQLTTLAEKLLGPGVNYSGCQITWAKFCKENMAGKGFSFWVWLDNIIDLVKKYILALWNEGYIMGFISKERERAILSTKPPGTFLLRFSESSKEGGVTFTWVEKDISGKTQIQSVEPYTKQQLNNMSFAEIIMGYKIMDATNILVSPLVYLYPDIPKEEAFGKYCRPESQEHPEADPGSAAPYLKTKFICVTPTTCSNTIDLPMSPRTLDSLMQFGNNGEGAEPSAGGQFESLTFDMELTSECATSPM

CN[C@H]1CC[C@@H](c2ccc(Cl)c(Cl)c2)c2ccc(S(N)(=O)=O)cc21
active: [2] 50 µM | [4] 87.6 µM | [10] 87.6 µM | [11] 37 µM | [12] 36.9 µM | [13] 78.4 µM | [14] 87 µM | [15] 71.7 µM | [16] 86.1 µM | [17] 61.9 µM
inactive: [1] | [3] | [5] | [6] | [7] | [8] | [9]

CN1CCCC1=O
not listed: [11] | [13] | [20]
inactive: all other assays above

CCOC(=O)CCC(=O)OCC
not listed: [11] | [15] | [17]
inactive: all other assays above

COc1ccc(S(=O)(=O)N2C(=O)[C@@](c3ccccc3OC)(N3C[C@H](O)C[C@H]3C(=O)N(C)C)c3cc(Cl)ccc32)c(OC)c1
inactive: [7] | [8] | [20] | [16]
active: [1] 12.9 µM | [2] 50 µM | [3] 25.9 µM | [4] 50.7 µM | [5] 78.7 µM | [6] 19.1 µM | [9] 19.5 µM | [10] 22.7 µM | [18] 79 µM | [12] 79.5 µM | [13] 86.3 µM | [14] 74.9 µM | [17] 67.7 µM

Cc1cccc([N+](=O)[O-])c1C
not listed: [11] | [19]
inactive: all other assays above

COCCOCCOC
active: [1] 10.9 µM | [5] 1.21 µM | [10] 0.59 µM | [20] 1.16 µM
not listed: [11] | [15] | [17]
inactive: all other assays above

C=CCc1ccc(O)c(OC)c1
not listed: [17] | [18] | [19]
inactive: all other assays above

CN1CCN(Cc2cc(-c3ccc4[nH]c(=O)oc4c3)co2)[C@@H](c2ccc(F)cc2)C1
active: [6] 62 µM
not listed: [16] | [18] | [19]
inactive: all other assays above
